High-throughput results from PubChem.
RPL19A TOR yeast: modulators of TOR pathway RPL19A-GFP in S. cerevisiae. 330,000 tested, 0.3% active. AID 2025. percent response vs DMSO, % at 10 µM. S. cerevisiae RPL19A-GFP strain, flow cytometry, 3 h; active compounds read low;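 active = percent response vs DMSO below 50%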;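 also: median channel GFP fluorescence of the barcoded RPL19A-GFP strain; lower means less RPL19A-GFP as with rapamycin TOR inhibition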
AGP1 TOR yeast: alters AGP1-GFP fluorescence in TOR pathway yeast screen. GFP response vs DMSO, % at 10 µM. AID 2066. S. cerevisiae AGP1-GFP multiplex flow cytometry, 3 h; GFP as percent of DMSO wells. 320,000 tested, 0.02% active;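 active = GFP response relative to DMSO above a set limit, near screen average plus 3 SD, cut at about 150% in these data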;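 also: median GFP channel fluorescence of the gated AGP1 strain per well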
CIT2-GFP yeast: yeast TOR pathway CIT2-GFP modulation; S. cerevisiae CIT2-GFP strain, flow cytometry, 3 h; 100 means same as DMSO wells; 320,000 tested, 0.065% active; GFP response vs DMSO, % at 10 µM;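 active = GFP response relative to DMSO above a set limit, near the screen mean plus 3 SD, cut at about 150% in these data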;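 also: ratio of well median GFP fluorescence to mean of DMSO wells on the plate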
MEP2 TOR yeast: alters MEP2-GFP fluorescence in TOR pathway yeast screen. GFP response vs DMSO, % at 10 µM. 330,000 tested, 0.51% active. S. cerevisiae MEP2-GFP strain, flow cytometry GFP, 3 h; 100% = DMSO control level. AID 2016;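 active = GFP response versus DMSO above a set limit, roughly screen mean plus 3 SD, cut at about 180% in these data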;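 also: median GFP fluorescence of the barcode-gated MEP2-GFP cells per well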
LAP4 TOR yeast: modulators of TOR pathway LAP4-GFP in S. cerevisiae; 320,000 tested, 0.34% active; GFP response vs DMSO, % at 10 µM; S. cerevisiae LAP4-GFP multiplex, flow cytometry GFP, 3 h; median GFP as percent of DMSO wells; AID 2023;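 active = GFP response vs DMSO above a set limit, about the screen mean plus 3 SD, cut at about 150% in these data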
LAP4 cherry2: second confirmation of modulators of TOR reporter LAP4-GFP in yeast; shares compounds with LAP4 TOR yeast; S. cerevisiae LAP4-GFP strain, flow cytometry GFP, 3 h; GFP response vs DMSO, % at 10 µM; 590 tested, 20% active; AID 2621;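 active = GFP signal as percent of the solvent control above about 150%, meaning raised reporter expression, limit read from the data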
MEP2 cherry2: reconfirmed MEP2-GFP TOR pathway modulator in yeast. S. cerevisiae MEP2-GFP strain, flow cytometry GFP, 3 h. AID 2622. 590 tested, 10% active. GFP response vs DMSO, % at 10 µM. shares compounds with LAP4 TOR yeast;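 active = GFP signal above 150% of the solvent control wells, that is a rise of more than half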;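 also: median channel GFP fluorescence of all gated yeast cells per well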
RPL19A GFP CP2: second confirmation of modulators of TOR reporter RPL19A-GFP in yeast | AID 2623 | GFP response vs DMSO, % at 10 µM | S. cerevisiae RPL19A-GFP strain, flow cytometry GFP, 3 h; active compounds read low; 100% means same as DMSO wells | shares compounds with LAP4 TOR yeast | 590 tested, 3% active;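 active = under 65% GFP response relative to DMSO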;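 also: median GFP channel fluorescence per well over the all cells gate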
CIT2-GFP pick2: reconfirmed modulator of CIT2-GFP TOR reporter in yeast | S. cerevisiae CIT2-GFP strain, flow cytometry GFP, 3 h; DMSO control wells read 100% | AID 2624 | shares compounds with LAP4 TOR yeast | 590 tested, 8% active | GFP response vs DMSO, % at 10 µM;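 active = GFP response vs DMSO above about 150%, limit read from the data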;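 also: median green fluorescence per well over all gated yeast cells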
AGP1 GFP CP2: reconfirmed modulator of AGP1-GFP TOR reporter in yeast; shares compounds with LAP4 TOR yeast; S. cerevisiae AGP1-GFP strain, flow cytometry GFP, 3 h; percent response vs DMSO, % at 10 µM; 590 tested, under 10 active; AID 2643;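 active = over 150 percent of DMSO response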;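 also: median GFP channel fluorescence over all cells without mother daughter split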
Yeast autofluor: counter-screen for compound autofluorescence in yeast s288c cells. shares compounds with LAP4 TOR yeast. S. cerevisiae s288c, 520 nm autofluorescence, flow cytometry, 3 h; active compounds read high; zero means same as solvent-only cells. fluorescence change (kMESF span) at 33 µM. 610 tested, under 10 active;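 active = fluorescence span over the dose series, or activity score, above about 33, limit read from the data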
Yeast autofl DR: yeast s288c autofluorescence artifact in dose response; shares compounds with LAP4 TOR yeast; S. cerevisiae s288c parental, compound autofluorescence, flow cytometry, 3 h; fluorescence change (span) at 33 µM; 110 tested, under 10 active; AID 488829;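 active = fluorescence change span, or the activity score built from it, above 25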
TORC1 bypass: stops wildtype yeast growth while TORC1 bypass cells still grow | 120 tested, under 10 active | AID 504456 | growth rating (0-3) at 30 µM | S. cerevisiae BY4741 spot growth rating, 48-72 h; active compounds read low | shares compounds with LAP4 TOR yeast;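 active = growth rating at most 1 for wild type yeast while the TORC1 bypass strain still grows fully, rated 3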
Large screens that a line does not name were inactive (follow-up assays come after a bar, where shown). The list is not random: actives were taken first. Their share in the collection is about 0.93%.

CC[C@H](C)/C=C(C)/C=C/C1=CC2=C(Cl)C(=O)[C@@](C)(OC(C)=O)C(=O)C2=CO1	RPL19A TOR yeast 28.4 | LAP4 cherry2 inactive | MEP2 cherry2 inactive | RPL19A GFP CP2 29.0 | CIT2-GFP pick2 inactive | AGP1 GFP CP2 inactive | Yeast autofluor inactive
Cc1nc2ccccc2c(=O)n1/N=C/c1cc(Br)cc(Br)c1O	none
CN1CCc2cccc(Cl)c2CC1	none
C[C@H]1C[C@@H](C)C(=O)[C@@H]([C@H](O)CC2CC(=O)NC(=O)C2)C1	none | LAP4 cherry2 inactive | MEP2 cherry2 159 | RPL19A GFP CP2 inactive | CIT2-GFP pick2 inactive | AGP1 GFP CP2 inactive | Yeast autofluor inactive | Yeast autofl DR inactive | TORC1 bypass inactive
CC1(C)OC(c2ccccc2)=C/C(=C/C=C2C(=O)NC(=S)NC2=O)O1	LAP4 TOR yeast 179 (no result: CIT2-GFP yeast) | Yeast autofluor inactive
CCOc1ccc(N2C(=O)/C(=C\c3cccs3)C(=O)NC2=S)cc1	none | LAP4 cherry2 168 | MEP2 cherry2 inactive | RPL19A GFP CP2 inactive | CIT2-GFP pick2 inactive | AGP1 GFP CP2 inactive | Yeast autofluor inactive
NS(=O)(=O)c1ccc(-c2ccc(C=C3C(=O)NC(=O)NC3=O)o2)cc1	none
COc1ccc(CCNCc2c(OC)ccc3ccccc23)cc1	none
CN1C(=O)/C(=C/c2ccc(Cl)s2)C(=O)NC1=S	none
O=C1NC(=O)N(Cc2ccccc2Cl)C(=O)/C1=C/c1cccs1	none
C=CCN1CC[C@]23c4c5ccc(O)c4OC2C(O)C=CC3[C@H]1C5 (stereo partly specified)	none
CC1(C)C[C@H]2C=C(C=O)[C@]3(C=O)C[C@]3(C)[C@H]2C1	none | LAP4 cherry2 198.1 | MEP2 cherry2 201.3 | RPL19A GFP CP2 inactive | CIT2-GFP pick2 187.7 | AGP1 GFP CP2 inactive | Yeast autofluor inactive
Fc1ccc(C(OCCN2CCN(CCCc3ccccc3)CC2)c2ccc(F)cc2)cc1	LAP4 TOR yeast 208 | LAP4 cherry2 inactive | MEP2 cherry2 inactive | RPL19A GFP CP2 inactive | CIT2-GFP pick2 inactive | AGP1 GFP CP2 inactive
